Screening data (PubChem BioAssay)
Tau fibril FP – inhibitors of human tau fibril formation | K18 P301L tau heparin fibrillization, Alexa594 FP, 6 h | Potency, µM (series often up to 57.7 µM), for the others: at the top dose activity, negative = inhibition, hits mostly inhibitors | 280,000 tested, 0.39% active | AID 1468; further: nearly all actives have a fitted effect of over 55% in size
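FP of Alexa 594-tau after heparin (20 uM) induction. Substrate: human K18 P301L, 15 uM unlabeled, 0.24 uM labeled. Buffer 100 mM sodium acetate pH 7. 6 hr, 37 C.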
Tau fluor cs – counter-screen for tau fibril formation inhibitors; Potency, µM (series often up to 57.7 µM), without a hit: top-dose activity change, negative = decrease; tau K18 P301L Alexa594 fluorescence, heparin fibrillization; 280,000 tested, 0.93% active; further: nearly all actives have a fitted effect of over 55% in size
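Human tau K18 P301L (15 uM unlabeled, 0.24 uM Alexa 594-labeled) in 100 mM sodium acetate pH 7 with 20 uM heparin, 6 hr at 37 C. ThT 30 uM added, 1 hr ambient; Alexa 594 FP and total fluorescence read at 555/632 nm.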
TRb-SRC2 inh – disrupts binding of human TR beta to SRC2. P10828. TRbeta-SRC2 peptide binding, fluorescence polarization; receptor liganded with 1 µM T3. 280,000 tested, 0.065% active. Potency, µM (doses to about 106 µM), inactives show top-dose activity change, negative = inhibition, hits mostly inhibitors;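 further: plate controls were bound peptide for no effect and peptide without receptor for full effect; nearly all actives have a fitted effect of over 50% in size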
Target sequence (P10828 whole entry, looked up): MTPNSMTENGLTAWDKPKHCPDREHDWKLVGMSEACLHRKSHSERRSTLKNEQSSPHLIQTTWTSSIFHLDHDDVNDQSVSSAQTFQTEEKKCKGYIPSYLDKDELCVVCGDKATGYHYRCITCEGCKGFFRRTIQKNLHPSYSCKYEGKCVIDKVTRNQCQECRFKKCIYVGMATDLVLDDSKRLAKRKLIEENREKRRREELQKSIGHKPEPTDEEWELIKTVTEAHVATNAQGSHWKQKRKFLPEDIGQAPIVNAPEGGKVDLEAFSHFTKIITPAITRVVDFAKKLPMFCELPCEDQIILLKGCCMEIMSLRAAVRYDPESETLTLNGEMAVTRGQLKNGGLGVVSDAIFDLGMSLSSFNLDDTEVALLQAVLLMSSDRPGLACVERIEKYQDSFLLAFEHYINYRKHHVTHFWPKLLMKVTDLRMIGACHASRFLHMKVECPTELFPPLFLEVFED
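Human TRb LBD (0.6 uM) plus Texas Red-labeled SRC2 peptide (20 nM), 1uM T3, 5% DMSO, 5 hr at ambient temperature. Decreased polarization (555/632 nm) flags inhibition; data normalized to free and bound peptide controls.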
Tau ThT inhib – blocks human tau fibril formation measured by thioflavin T. P10636. recombinant tau K18 P301L (four-repeat tau fragment), heparin-induced fibrillization, ThT fluorescence. Potency, µM (highest dose often 57.4 µM), for inactives: at the top dose activity, negative = inhibition, usual class: inhibitors. 270,000 tested, 2.1% active; further: nearly all actives have a fitted effect of over 55% in size
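Recombinant human tau K18 fragment […] carrying P301L, 15 uM unlabeled plus 0.24 uM Alexa 594-labeled, was fibrillized with 20 uM heparin in 100 mM sodium acetate pH 7 for 6 hr at 37 C; 30 uM ThT fluorescence read after 1 hr.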
TexasRed fluor – counter-screen for TRb-SRC2 inhibitors: fluorescence interference | TRb/SRC2 Texas Red total fluorescence interference | Potency, µM (series often up to 106 µM), without a hit: at the highest dose fluorescence change, negative = quenching | 280,000 tested, 0.29% active; active means well fitted curve in either direction with a large enough effect; inconclusive means small, poorly fitted or top-dose-only effect
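Flags fluorescent or light-absorbing compounds by total fluorescence, S + 2P, at 555 nm excitation and 632 nm emission. Mixture: 20 nM Texas Red SRC2 peptide, 0.6 uM human TRb LBD, 1 uM T3, 5% DMSO; compound exposure 5 h at ambient temperature.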
Numbers without * were called inactive; u = inconclusive; x = no result given; [ ] = dose if it differs, or a comment. Hits are enriched below; roughly 3.1% of the tested compounds scored in any of these assays. Unless noted, the call rests on the fitted dose curve; in most records, active means well fitted curve in the direction sought with a large enough effect; inconclusive means small, poorly fitted or top-dose-only effect, or another doubt; inactive means no such curve, though single readings can be large; an effect the other way counts as inactive or inconclusive. Unless noted, on the % scale 0 is the no-effect control and ±100 the full control effect; potency means the concentration at half of the fitted maximal effect.

SMILES	Tau fibril FP	Tau fluor cs	TRb-SRC2 inh	Tau ThT inhib	TexasRed fluor
Cc1ccc(CNc2ncnc3c2nc2n3CCCC2)cc1	-5.1%	2.1%	-3.4%	3.3%	-5.6%
O=C(NC(Cc1c[nH]c2ccccc12)C(=O)O)c1cccs1 (stereo not given)	-3.6%	-3.0%	-2.4%	-3.3%	-0.3%
Cc1c(C#N)c(O)n(CCO)c(=O)c1N=Nc1ccc(S(N)(=O)=O)cc1	0.6%	-5.4%	1.9%	12.6µM*	-2.3%
Cc1ccc2c(CC(=O)Nc3nnc(C(C)C)s3)coc2c1C	-1.8%	3.4%	2.5%	17.8%	8.2%
Cc1ccc(NCc2ccccc2O)cc1	18.1%	u	-14.3%	-16.8%	0.5%
O=C(/C=C/c1ccc(Cl)c([N+](=O)[O-])c1)Nc1ccc(NC(=O)c2ccco2)cc1	-13.4%	u	2.6%	u	-9.1%
CNC(=O)COC(=O)c1cc(-c2ccco2)nc2ccccc12	-3.0%	-24.8%	-0.6%	u	-10.9%
O=c1[nH]c(/C=C2\C=Nc3ccccc32)c(O)n1Cc1ccccc1F	0.4%	7.94µM*[quencher]	-3.1%	u	-8.1%
Cc1ccc(C2C3CSCC=C3C(C#N)=C(N)C2(C#N)C#N)cc1 (stereo not given)	u	-28.7%	2.6%	20µM*	5.5%
CC(C)c1ccc(C(=O)Nc2ccc(N3CCOCC3)cc2)cc1	1.3%	-7.6%	-6.8%	-3.0%	-3.8%
O=[N+]([O-])c1cccc(NC(=S)NCCc2ccccc2)c1	-2.7%	-4.1%	-18.6%[53 µM]	0.0%	316µM*[quencher]
CCN(CC)c1ccc(/C=C2\C(=O)N(c3nnc(C)c(=O)[nH]3)N=C2C)cc1	u	5.7%	2.3%	7.94µM*	-4.5%
COc1ccc(N2CCN(c3csc4ccccc4c3=O)CC2)cc1	-4.6%	u	4.2%	11.2µM*	-0.4%
COc1ccc(OC)c(Nc2ccc(Nc3cc(OC)ccc3OC)nn2)c1	u	12.6µM*[quencher]	-1.9%	u	-8.0%
CCOc1ccc(C(=O)NCCn2cc(SCC(=O)Nc3ccc4c(c3)OCCO4)c3ccccc32)cc1	-16.7%	u	9.9%	u	-15.1%
Cc1oc(-c2ccccc2)cc1C(=O)Nc1cccc(/C=C\C(=O)O)c1	1.8%	-10.9%	-5.3%	-9.6%	-0.3%
N#C/C(=C/c1ccc(N2CCCCCC2)o1)c1ccc(Cl)cc1	u	u	-2.0%	25.1µM*	9.2%
CCN1/C(=C\C=C(C(C)=O)C(C)=O)Sc2ccccc21	10.4%	-6.7%	-5.0%	u	-1.9%
Oc1cccc(NC(=S)N=Nc2c(O)[nH]c3ccccc23)c1	3.8%	u	19.5%	10µM*	u
COc1cc(N=Nc2ccccc2C(=O)O)ccc1O	0.9%	-12.3%	6.5%	7.08µM*	0.0%
CC(C)(C)c1ccc(C(=O)Nc2ccc(N3CCOCC3)cc2)cc1	-12.3%	u	0.6%	4.47µM*	-5.0%
COc1ccc(NC(=S)Nc2cccc([N+](=O)[O-])c2)cc1	5.8%	-19.5%	-2.8%	-17.6%	-1.0%
O=C1CC(/C=C/c2ccc([N+](=O)[O-])cc2)=Nc2ccccc2N1	6.3%	u	-7.2%	3.98µM*	0.3%
CCOC(=O)c1c(N)sc(-c2ccccc2)c1C	6.1%	u	-9.8%	25.1µM*	-6.3%
O=C(O)c1ccc(C(=O)O)cc1	x	x	3.3%[201 µM]	x	-4.6%[201 µM]
COc1ccc(NC(=O)/C(C#N)=C\C=C\c2ccco2)cc1	12.8%	-9.2%	3.8%	2.51µM*	3.6%
